tested on: Sonic hedgehog protein (Shh); experiment: small-molecule binders of Shh protein, primary screen, biochemical, small-molecule microarray, 635/667 nm fluorescence (AID 1151); details: small-molecule microarray binding, 635 nm fluorescence; higher = more signal;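 also: Shh protein binding to compounds spotted on small-molecule microarray slides; score combines spot fluorescence intensity with signal-to-noise across triplicate slides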

Question: How did the composite z-score turn out when `COC(=O)C(CC#Cc1ccc2c(c1)[C@]1(C(=O)N2)[C@H](c2ccc(O)cc2)N2[C@H](c3ccccc3)[C@H](c3ccccc3)OC(=O)[C@H]2[C@@H]1C(=O)N1CCCCCCC1)C(=O)OC` was run?
Answer: 0.777

Question: `CC(C)=CCCC(C)=CC(O)C1C=CC2C(=O)N(c3ccccc3)C(=O)C2N1Nc1ccccc1F` (stereo unspecified) was tested. Which composite z-score did it give?
Answer: 0.396

Question: `CN(C)CCCCNC(=O)[C@H]1C[C@H]2C(=O)N[C@@H](CCCC[N+](C)(C)C)C(=O)N2[C@H]1c1ccc(O)cc1` was tested. Which composite z-score did it give?
Answer: 0.719

Question: `CN(C)CCCNC(=O)[C@@H]1c2ccccc2C(=O)N(C2CCCCC2)[C@H]1c1ccc(CO)cc1` was tested. Which composite z-score did it give?
Answer: 1.81

Question: How did the composite z-score turn out when `CC(C)CNC(=O)[C@@H]1c2ccccc2C(=O)N(C2CCCCC2)[C@H]1c1ccc(CO)cc1` was run?
Answer: -0.242

Question: How did the composite z-score turn out when `O=C1C2C=CC(C(O)c3ccco3)N(Nc3ccccc3)C2C(=O)N1c1ccccc1` (stereo unspecified) was run?
Answer: -0.998

Question: How did the composite z-score turn out when `COc1ccc([Si](C)(C)[C@@H]2[C@@H](CCn3cc([C@H](O)c4ccccc4)nn3)O[C@]3(C(=O)N(c4ccccc4)c4ccccc43)[C@H]2C)cc1` was run?
Answer: 0.618

Question: How did the composite z-score turn out when `CCCNC(=O)[C@@]1(Sc2ccc(C)cc2)CC(=O)N(C2CCCCC2)[C@@H]1c1ccc(CO)cc1I` was run?
Answer: -0.158

Question: How did the composite z-score turn out when `COC(=O)C(CC#Cc1ccc2c(c1)[C@]1(C(=O)N2)[C@H](C(=O)Nc2nc3ccccc3s2)[C@H]2C(=O)O[C@H](c3ccccc3)[C@H](c3ccccc3)N2[C@@H]1c1ccc(OCCO)cc1)C(=O)OC` was run?
Answer: 1.53

Question: How did the composite z-score turn out when `CC(=O)NCCCC[C@@H]1NC(=O)[C@@H]2C[C@H](C(=O)NCCCCCCN)[C@H](c3cccc(OCCO)c3)N2C1=O` was run?
Answer: -0.601

Question: How did the composite z-score turn out when `COc1ccc([Si](C)(C)[C@H]2[C@H](CCO)O[C@@]3(C(=O)N(Cc4ccc(N5C(=O)c6ccccc6Oc6ccccc65)cc4)c4ccccc43)[C@@H]2C)cc1` was run?
Answer: 1.13

Question: Which composite z-score does the source give for `CCCCC=C[C@@H](NC(=O)c1ccccc1)c1ccccc1` here?
Answer: -0.863

Question: How did the composite z-score turn out when `COCCOC(=O)N1C(=O)[C@@]2(c3cc(C#CC4=CCCCC4)ccc31)[C@H](C(=O)N1CCCCCCC1)[C@H]1C(=O)O[C@H](c3ccccc3)[C@H](c3ccccc3)N1[C@@H]2c1ccc(OCCO)cc1` was run?
Answer: 1.25

Question: For `COCCOC(=O)N1C(=O)[C@@]2(c3cc(C#CCNC(N)=O)ccc31)[C@H](c1ccc(O)cc1)N1[C@H](c3ccccc3)[C@H](c3ccccc3)OC(=O)[C@H]1[C@@H]2C(=O)N1CCN(c2ncccn2)CC1`, which composite z-score is on record?
Answer: 0.905

Question: Which composite z-score does the source give for `COCCOC(=O)N1C(=O)[C@@]2(c3cc(C#CCCO)ccc31)[C@H](c1ccccc1OCCO)N1[C@H](c3ccccc3)[C@H](c3ccccc3)OC(=O)[C@H]1[C@@H]2C(=O)N1CCCCCCC1` here?
Answer: 1.97

Question: `CC(=O)N1CC(C(O)C2C=CC3C(=O)NC(=O)C3N2Nc2ccc(Cl)cc2Cl)c2ccccc21` (stereo unspecified) was tested. Which composite z-score did it give?
Answer: -0.123

Question: With `COc1cc2c(cc1OC)CN(C(=O)[C@@H]1[C@H]3C(=O)O[C@H](c4ccccc4)[C@H](c4ccccc4)N3[C@H](c3ccc(O)cc3)[C@@]13C(=O)Nc1ccc(C#CCCO)cc13)CC2` as the compound, how does the composite z-score read?
Answer: 0.655

Question: Which composite z-score does the source give for `NCCCCCNC(=O)[C@H]1C[C@H]2C(=O)N[C@@H](Cc3ccccc3)C(=O)N2[C@H]1c1ccc(O)cc1` here?
Answer: 0.313

Question: `CC(C)OC(=O)CC(=O)CC(O)c1ccc([N+](=O)[O-])cc1` (stereo unspecified) was tested. Which composite z-score did it give?
Answer: -0.514

Question: Which composite z-score does the source give for `CCCNC(=O)[C@@]1(C)c2ccccc2C(=O)N(Cc2ccccc2)[C@H]1c1ccc(CO)cc1` here?
Answer: -0.203

Question: How did the composite z-score turn out when `COC(=O)[C@@]1(Cc2ccc(OC)cc2)[C@H]2c3cc(C(=O)N4CCCC4)n(Cc4cc(C)n(C)n4)c3C[C@H]2CN1C(=O)c1ccccc1` was run?
Answer: -0.319

Question: `C=CCC(OC(C)=O)[C@@H]1[C@@H](N(Cc2ccc(-c3cccc(C(F)(F)F)c3)o2)C(=O)c2ccc(C)cc2)c2cc(OCCCO)ccc2N1C(=O)Cc1ccc(OC)cc1` (stereo partly specified) was tested. Which composite z-score did it give?
Answer: 1.53

Question: For `CC(=O)n1cc(C(O)C2C=CC3C(=O)N(c4ccccc4)C(=O)C3N2Nc2ccc(C(C)C)cc2)c2ccccc21` (stereo unspecified), which composite z-score is on record?
Answer: -0.69

Question: With `C=CCC(OC(C)=O)[C@@H]1[C@@H](N(Cc2ccc(-c3ccccc3)cc2)C(=O)c2ccc(C)cc2)c2cc(OCCCO)ccc2N1C(=O)Cc1ccc2ccccc2c1` (stereo partly specified) as the compound, how does the composite z-score read?
Answer: 1

Question: How did the composite z-score turn out when `COc1cc(C(O)C2C=CC3C(=O)N(Cc4ccccc4)C(=O)C3N2n2cnnc2)cc(OC)c1OC` (stereo unspecified) was run?
Answer: 0.131

Question: How did the composite z-score turn out when `COc1ccc(C(=O)Nc2cccc(CN3C(=O)[C@@]4(O[C@@H](CC(=O)N(CCO)Cc5ccccc5)[C@H]([Si](C)(C)c5ccc(OC)cc5)[C@H]4C)c4ccccc43)c2)cc1` was run?
Answer: 1.51
